The source of these data is PubChem BioAssay (NCATS).

Structures are written as SMILES. A number with no mark means an inactive call. Inconclusive results are not listed. Active and inactive are the calls of the source. Unless noted, calls follow the shape of the dose curve; as a rule, active = well fitted curve in either direction with a large enough effect (not every such curve was filed as active); inconclusive = small, poorly fitted or top-dose-only effect, or another doubt; inactive = flat fitted curve, though single readings scatter.

Assay [1] addresses Lysosomal acid glucosylceramidase (Homo sapiens) (UniProt P04062). Put plainly: Glucocerebrosidase-p2 (AID 348; in the data active = potency below about 10 µM; also: potency is read from the fitted curve at half-maximal effect). To be noted: purified GBA, blue fluorogenic substrate, 40 min. The method in brief:
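Compounds titrated from 0.6 nM upwards against 0.2 nM enzyme in pH 5.9 citric acid/KH2PO4, taurocholate, tween-20; blue fluorogenic substrate 80 uM, 40 min room temperature, stopped and read Ex 365/Em 440 for AC50.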

A short description of assay [2]: AP1 Signaling Pathway (AID 357). Also: % is scaled to controls: 0 for no effect and ±100 for the full control effect. To be noted: ME-180 AP-1-bla reporter, EGF-induced, beta-lactamase ratio, 5 h; at 7.69 µM (top of the series) unless noted. In outline: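 ME-180 cells with beta-lactamase reporter under AP-1 response element, stimulated with EC50 EGF; compounds tested in titration series, 5 h at 37 °C. CCF4 substrate added 2.5 h at room temperature; 460/530 nm emission ratio gave %activity and AC50.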

Assay [3] concerns the target Cytochrome P450 1A2 (Homo sapiens) (UniProt P05177). Put plainly: p450-cyp1a2 (AID 410; calls by dose curve; also: potency is read from the fitted curve at half-maximal effect;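 as to activity change, negative = inhibition: -100% = full effect of reference inhibitor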). Particulars: recombinant CYP1A2, luciferin-ME demethylation, luminescence; series mostly up to 11.4 µM. The method in brief:
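Luminescent readout of luciferin formed from Luciferin-ME by human CYP1A2; data normalized against complete inhibition by 57 uM furafylline. Enzyme 20nM, substrate 100uM at Km, 100mM KPO4 buffer, 60 min reaction at room temperature.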

The nature of assay [4]: NFAT Signaling Pathway (AID 444).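 Also: carbachol stimulus at about its EC50 of 1 µM final; % is scaled to controls: 0 for no effect and ±100 for the full control effect.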 Particulars: Jurkat NFAT-bla M1, carbachol, beta-lactamase ratio, 5 h; at 7.69 µM (top of the series) unless noted. In outline: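 Jurkat cells with NFAT-driven β-lactamase reporter and co-expressed M1 receptor, stimulated with carbachol (final 1 uM, ~EC50), compound titration, 5 h at 37 °C. CCF4 loaded 1 h at RT; 460/530 nm ratio gave %activity and AC50.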

Assay [5] can be described thus: Stat Signaling Pathway (AID 446).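 Also: ME-180 cervical cancer cells given 40 pM IL-6 alongside compound; SIE-controlled beta-lactamase reporter measured as 460/530 nm FRET emission ratio; % is scaled to controls: 0 for no effect and ±100 for the full control effect.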 To be noted: ME-180 SIE beta-lactamase reporter, IL-6 stimulated, 5 h; at 7.69 µM (top of the series) unless noted. In outline: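 IL-6/STAT signaling read in ME-180 cells via an SIE beta-lactamase reporter. Stimulus was 40 pM IL-6 (its AC50) for 5 hrs, so both activation and inhibition register.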
In assay [6] the target is Glucocorticoid receptor (Homo sapiens) (UniProt P04150). Put plainly: GR-GFP Redistribution (AID 450;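 active = compounds whose dose series gives a full or clear partial fitted curve of increased nuclear translocation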; also: potency is read from the fitted curve at half-maximal effect). Particulars: U2OS GR-GFP nuclear translocation, laser cytometry, 2 h.
Assay [7] shares this target. Put plainly: GR-EFC Redistribution (AID 451; calls by dose curve; also: potency is read from the fitted curve at half-maximal effect). Particulars: CHO-K1 GR-EFC translocation, beta-gal luminescence, 2 h. The method in brief: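 CHO-K1 cells expressing nuclear EA and GR-ED fragments of b-gal; compounds titrated up to 46 uM final, 2 h at 37 C. GR nuclear translocation read as complemented b-gal luminescence after 1 h RT detection.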
Assay [8] deals with Mitogen-activated protein kinase 10 (Mus musculus) (UniProt Q61831). Put plainly: JNK3 AlphaScreen Assay (AID 530).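 Also: kinase came from lysate of stimulated human HepG2 cells; signal reports phosphorylation of biotinylated GST-cJun 1-79 at Ser73 with 10 µM ATP; % is scaled to controls: 0 for no effect and ±100 for the full control effect.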 Particulars: JNK3 lysate, c-Jun phosphorylation; series mostly up to 11.4 µM. In outline: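 Pre-activated (IL-1β/TNFα) JNK3 in HepG2 lysates phosphorylates biotin-GST-cJun(1-79), 10 uM ATP; anti-phospho-cJun(Ser73) AlphaScreen read at room temperature, pH 7.6 Tris buffer. Compounds pre-incubated 15 min as titrations.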
In general terms: In Alpha technology, singlet oxygen from a donor bead excites a nearby acceptor bead.

Assay [9] has as its target 3',5'-cyclic-AMP phosphodiesterase 4B (Homo sapiens) (UniProt Q07343). Put plainly: qHTS Assay for Inhibitors of PDE-IV (AID 607; active = well fitted activation curve with a large enough effect in the main read-out, with a control signal flat, not every such curve was filed as active; also: % of control where 0% means no effect). Particulars: HEK293 ACTOne CNG channel cells, membrane potential fluorescence; series mostly up to 22.9 µM. In outline:
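Live HEK293 cells with a modified cyclic nucleotide-gated (CNG) channel report intracellular cAMP via membrane-potential dye fluorescence (ex 535/em 590 nm). Endogenous PDE-IV was targeted. Compounds were tested at up to 22.9 uM final; RO 20-1724 100 uM served as control.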
For orientation: Quantitative high-throughput screening tests each substance at several concentrations.

In assay [10] the target is Cytochrome P450 2D6 (Homo sapiens) (UniProt P10635). Put plainly: qHTS Assay for Inhibitors and Substrates of Cytochrome P450 2D6 (AID 891; active = well fitted inhibition curve with a large enough effect; also: nearly all actives have a fitted effect of over 60% in size; also: potency is read from the fitted curve at half-maximal effect). To be noted: recombinant CYP2D6, luciferin-ME EGE luminescence; series mostly up to 11.4 µM. The method in brief:
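Human CYP2D6 (5 nM) with 30 uM Luciferin-ME EGE (at Km) in 100 mM KPO4, compound preincubated 10 min, then NADPH regeneration system for 60 min at room temperature. Luciferin read by luminescence; normalized to 1.43 uM quinidine.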

Assay [11] addresses Cytochrome P450 2C19 (Homo sapiens) (UniProt P33261). Put plainly: qHTS Assay for Inhibitors and Substrates of Cytochrome P450 2C19 (AID 899; active = well fitted inhibition curve with a large enough effect; also: nearly all actives have a fitted effect of over 60% in size; also: potency is read from the fitted curve at half-maximal effect). Particulars: recombinant CYP2C19, luciferin-H EGE luminescence; series mostly up to 11.4 µM. In outline: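 Signal comes from luciferase acting on luciferin released by CYP2C19-mediated hydroxylation of Luciferin-H EGE, 10uM (KM). Assay mix: 5nM enzyme, 50mM KPO4; 60 min at 37C with NADPH regeneration. Data normalized against 57uM ketoconazole.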

Assay [12] can be described thus: qHTS Assay for Identification of Small Molecule Agonists for Hypoxia Response Element Signaling Pathway (AID 914; active = well fitted activation curve with a large enough effect in the signal ratio, with a control signal flat, not every such curve was filed as active; the % refers to the signal ratio; also: % of control where 0% means no effect). To be noted: ME-180 (cervical carcinoma) HRE-bla reporter, beta-lactamase ratio, CoCl2, 17 h; activation: hits give high values. The method in brief:
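qHTS titration; ME-180 HRE-bla cells; EC50 CoCl2 co-treatment, 17 h at 37 degrees Celsius; CCF4 dye, ex 405nm, em 460nm and 530nm; %Activity from ratio; AC50.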

Chain of 3',5'-cyclic-AMP phosphodiesterase 4B (Homo sapiens) (Q07343 whole entry, looked up): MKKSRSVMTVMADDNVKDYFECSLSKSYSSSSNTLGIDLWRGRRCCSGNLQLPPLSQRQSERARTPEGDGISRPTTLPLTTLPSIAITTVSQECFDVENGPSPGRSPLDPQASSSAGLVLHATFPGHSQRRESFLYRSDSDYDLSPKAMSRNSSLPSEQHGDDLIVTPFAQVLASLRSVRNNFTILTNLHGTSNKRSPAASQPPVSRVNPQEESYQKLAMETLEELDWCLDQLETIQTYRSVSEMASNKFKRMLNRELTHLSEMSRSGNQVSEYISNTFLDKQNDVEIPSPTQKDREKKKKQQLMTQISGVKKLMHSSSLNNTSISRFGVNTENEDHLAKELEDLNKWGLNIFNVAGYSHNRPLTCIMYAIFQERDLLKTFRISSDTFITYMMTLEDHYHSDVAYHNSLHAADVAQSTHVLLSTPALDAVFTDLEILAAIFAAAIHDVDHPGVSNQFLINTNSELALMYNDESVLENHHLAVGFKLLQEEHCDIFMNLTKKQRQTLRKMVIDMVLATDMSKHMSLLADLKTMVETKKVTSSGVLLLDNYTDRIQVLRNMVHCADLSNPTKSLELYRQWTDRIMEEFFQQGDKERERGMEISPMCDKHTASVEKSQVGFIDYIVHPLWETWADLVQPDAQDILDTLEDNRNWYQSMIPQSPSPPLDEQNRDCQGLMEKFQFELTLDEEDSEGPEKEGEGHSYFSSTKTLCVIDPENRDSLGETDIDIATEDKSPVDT
Chain of Lysosomal acid glucosylceramidase (Homo sapiens) (P04062 whole entry, looked up): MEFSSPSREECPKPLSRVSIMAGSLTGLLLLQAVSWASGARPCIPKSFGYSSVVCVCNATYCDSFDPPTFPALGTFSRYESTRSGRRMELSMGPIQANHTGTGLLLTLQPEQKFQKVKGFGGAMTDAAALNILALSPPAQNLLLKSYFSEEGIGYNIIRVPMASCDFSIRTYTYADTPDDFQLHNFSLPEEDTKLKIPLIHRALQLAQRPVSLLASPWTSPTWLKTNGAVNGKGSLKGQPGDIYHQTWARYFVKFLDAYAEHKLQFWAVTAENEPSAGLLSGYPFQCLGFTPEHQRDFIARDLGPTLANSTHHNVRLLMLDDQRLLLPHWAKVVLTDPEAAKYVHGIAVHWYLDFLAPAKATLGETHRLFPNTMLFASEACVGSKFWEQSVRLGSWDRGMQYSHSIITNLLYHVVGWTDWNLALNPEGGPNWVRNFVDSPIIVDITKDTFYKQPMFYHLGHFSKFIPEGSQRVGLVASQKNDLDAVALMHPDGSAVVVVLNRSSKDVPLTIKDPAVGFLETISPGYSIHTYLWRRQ
Chain of Cytochrome P450 2D6 (Homo sapiens) (P10635 whole entry, looked up): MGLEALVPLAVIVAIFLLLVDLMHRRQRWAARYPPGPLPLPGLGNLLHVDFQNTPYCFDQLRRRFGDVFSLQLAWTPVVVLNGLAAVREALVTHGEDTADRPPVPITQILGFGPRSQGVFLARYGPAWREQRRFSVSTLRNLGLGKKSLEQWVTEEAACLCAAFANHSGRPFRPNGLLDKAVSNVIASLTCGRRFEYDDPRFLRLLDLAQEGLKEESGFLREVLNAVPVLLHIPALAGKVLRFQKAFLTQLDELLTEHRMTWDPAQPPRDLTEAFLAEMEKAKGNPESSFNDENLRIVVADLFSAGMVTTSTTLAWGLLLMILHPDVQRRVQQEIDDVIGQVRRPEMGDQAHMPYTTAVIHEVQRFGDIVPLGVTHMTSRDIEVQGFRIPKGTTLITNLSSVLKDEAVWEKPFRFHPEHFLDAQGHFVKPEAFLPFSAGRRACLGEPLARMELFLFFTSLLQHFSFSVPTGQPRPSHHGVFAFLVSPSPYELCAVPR
Chain of Cytochrome P450 1A2 (Homo sapiens) (P05177 whole entry, looked up): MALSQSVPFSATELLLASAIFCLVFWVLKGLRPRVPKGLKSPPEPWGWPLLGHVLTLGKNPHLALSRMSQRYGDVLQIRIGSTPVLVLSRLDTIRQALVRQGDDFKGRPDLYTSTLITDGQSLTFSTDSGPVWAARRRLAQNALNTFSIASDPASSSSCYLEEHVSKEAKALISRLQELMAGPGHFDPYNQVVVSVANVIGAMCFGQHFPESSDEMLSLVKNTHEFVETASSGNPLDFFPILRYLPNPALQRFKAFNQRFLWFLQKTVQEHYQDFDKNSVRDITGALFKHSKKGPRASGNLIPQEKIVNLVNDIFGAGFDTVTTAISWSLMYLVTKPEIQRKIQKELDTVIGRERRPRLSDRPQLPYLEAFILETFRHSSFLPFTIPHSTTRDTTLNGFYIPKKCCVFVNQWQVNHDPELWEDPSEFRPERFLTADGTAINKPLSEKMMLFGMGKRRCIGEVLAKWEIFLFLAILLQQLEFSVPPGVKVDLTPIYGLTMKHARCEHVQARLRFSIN
Chain of Glucocorticoid receptor (Homo sapiens) (P04150 whole entry, looked up, the tested form may be a part): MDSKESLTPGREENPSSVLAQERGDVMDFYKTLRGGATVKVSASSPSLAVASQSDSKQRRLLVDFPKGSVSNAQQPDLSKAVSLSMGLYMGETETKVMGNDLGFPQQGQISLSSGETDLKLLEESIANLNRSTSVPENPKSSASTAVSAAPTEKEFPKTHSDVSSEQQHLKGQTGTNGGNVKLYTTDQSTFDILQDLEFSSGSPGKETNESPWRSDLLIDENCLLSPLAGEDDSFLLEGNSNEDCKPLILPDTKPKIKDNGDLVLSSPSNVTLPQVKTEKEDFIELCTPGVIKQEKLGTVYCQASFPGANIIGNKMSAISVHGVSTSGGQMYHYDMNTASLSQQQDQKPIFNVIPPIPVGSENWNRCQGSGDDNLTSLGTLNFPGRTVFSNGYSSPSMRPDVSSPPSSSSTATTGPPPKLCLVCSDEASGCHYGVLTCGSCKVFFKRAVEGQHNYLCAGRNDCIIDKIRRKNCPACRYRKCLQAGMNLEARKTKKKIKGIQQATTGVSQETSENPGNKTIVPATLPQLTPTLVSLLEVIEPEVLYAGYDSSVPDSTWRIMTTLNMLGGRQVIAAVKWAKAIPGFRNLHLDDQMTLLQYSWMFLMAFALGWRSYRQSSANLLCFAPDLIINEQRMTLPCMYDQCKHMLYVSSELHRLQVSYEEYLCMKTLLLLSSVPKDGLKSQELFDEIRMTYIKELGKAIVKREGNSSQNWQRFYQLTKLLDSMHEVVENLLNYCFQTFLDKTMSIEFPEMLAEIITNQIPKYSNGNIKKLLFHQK
Chain of Cytochrome P450 2C19 (Homo sapiens) (P33261 whole entry, looked up): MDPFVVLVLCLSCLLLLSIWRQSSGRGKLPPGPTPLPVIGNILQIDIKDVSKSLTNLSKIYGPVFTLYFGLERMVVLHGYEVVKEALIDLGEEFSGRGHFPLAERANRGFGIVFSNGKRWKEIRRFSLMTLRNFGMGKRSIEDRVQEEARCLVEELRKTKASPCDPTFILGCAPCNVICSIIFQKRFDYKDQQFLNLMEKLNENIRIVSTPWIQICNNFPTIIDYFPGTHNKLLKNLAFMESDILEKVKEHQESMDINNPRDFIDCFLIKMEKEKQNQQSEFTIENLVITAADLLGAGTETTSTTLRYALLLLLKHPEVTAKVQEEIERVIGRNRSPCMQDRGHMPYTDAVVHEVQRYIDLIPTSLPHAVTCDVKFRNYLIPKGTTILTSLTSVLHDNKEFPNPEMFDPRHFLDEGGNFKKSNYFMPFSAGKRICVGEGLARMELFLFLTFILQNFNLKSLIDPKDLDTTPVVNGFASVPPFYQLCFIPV

In the case of `CC(C)(C)c1ccc(O)c(CN(Cc2c(O)ccc3ccccc23)C2CCCCC2)c1`, the Potency is more than 11.4 µM in assay [1]; 3.98 µM (active) in [3]; more than 46 µM in [6]; more than 9.22 µM in assay [7]; 0.794 µM (active) in assay [10]; 2 µM (active) in assay [11]. The activity change, negative = inhibition is -7.92% in [2] and -10.8% in assay [4]. The activity, negative = inhibition in assay [5] is -13.7%. For the same compound, the Potency entry in [8] and in [9] was “inactive” throughout. Further, in assay [12], the activation was 2.73%.
As to `O=C(O)CCSCc1ccccc1`, the results for the Potency in assay [1], in assay [6] and in assay [7] were more than 11.4 µM, more than 46 µM and more than 9.22 µM, respectively. The activity change, negative = inhibition in [2] is 4.81%; in [4], -0.126%. For the same compound, the Potency entry in assay [3], in assay [8], in assay [9] and in assay [11] was “inactive” each time. Further, the activity, negative = inhibition in assay [5] was -0.355%.
On to `O=C(O)NCC1CCCCC1` (tested in a mixture with another compound), for which the Potency is more than 11.4 µM in [1], more than 46 µM in assay [6], more than 9.22 µM in assay [7] and 3.98 µM (active) in [10]. Moreover, the activity change, negative = inhibition in assay [2] is 23.3%; in assay [4], 22.8%. The Potency entry in [3], in [8] and in [9] was “inactive” throughout. Also, the activity, negative = inhibition in assay [5] was -1.59%.
Consider `C=CC[C@@H](C(=O)O)c1ccccc1`, for which the Potency in assay [1] is more than 11.4 µM; in assay [6], more than 46 µM; in [7], more than 9.22 µM. The activity change, negative = inhibition was 2.31% in assay [2] and 9.16% in assay [4]. Moreover, the Potency result in assay [3], in [8], in assay [9] and in assay [11] was “inactive” throughout. Moreover, the activity, negative = inhibition in [5] was 8.67%.
As to `C[C@]12CC[C@H]3c4ccc(O)cc4CC[C@@H]3[C@H]1C/C(=N/O)[C@H]2O`, the values for the Potency in [1], in [6] and in assay [7] were more than 11.4 µM, more than 46 µM and more than 9.22 µM, respectively. The activity change, negative = inhibition was -6.54% in assay [2] and 3.7% in assay [4]. Besides, the Potency entry in assay [3], in assay [8], in [9] and in assay [10] was “inactive” throughout. In addition, the activity, negative = inhibition in assay [5] was 1.89%.
On to `O=C(O)CC1(C(=O)O)CCCCC1`, for which the Potency in assay [1] is more than 11.4 µM; in assay [6] it was more than 46 µM; in [7], more than 9.22 µM. Also, the activity change, negative = inhibition in assay [2] was -1.19%; in assay [3], 5.1% [at 2.29 µM]; in assay [4] it was 7.95%. The activity, negative = inhibition in assay [5] is 1.85%. In addition, the Potency result in assay [8], in assay [9], in assay [10] and in assay [11] was “inactive” in each case.
On to `CC(=O)CC(=O)Nc1ccc2ccccc2c1`, for which the Potency in assay [1] is more than 11.4 µM; in assay [3], 2 µM (active); in assay [6], more than 46 µM; in [7], more than 9.22 µM. The activity change, negative = inhibition in assay [2] was 6.48%; in [4], 11.8%. Further, the activity, negative = inhibition in [5] was 6.17%. The Potency entry in assay [8], in assay [9] and in assay [11] was “inactive” each time.
On to `Oc1c(Br)cc(Br)cc1CN(Cc1cc(Br)cc(Br)c1O)C1CCCCC1`, for which the Potency in [1] is more than 11.4 µM; in [3], 3.16 µM (active); in assay [6] it was more than 46 µM; in assay [7], more than 9.22 µM; in [10] it was 0.251 µM (active); in assay [11], 0.316 µM (active). Further, the activity change, negative = inhibition in assay [2] is 6.04%; in assay [4] it was 5.11%. Besides, the activity, negative = inhibition in [5] is -17.9%. For the same compound, the Potency result in assay [8] and in assay [9] was “inactive” in each case.
Consider `OCCN(CO)CO`, for which the Potency is more than 11.4 µM in [1], more than 46 µM in assay [6] and more than 9.22 µM in assay [7]. Further, the activity change, negative = inhibition in assay [2] was 6.19%; in assay [4], 13.5%. Moreover, the Potency result in assay [3], in assay [8], in assay [9] and in assay [10] was “inactive” in each case. Further, the activity, negative = inhibition in assay [5] was 7.15%.
On to `O=C(O)CSSCC(=O)O`, for which the values for the Potency in assay [1], in [6] and in [7] were more than 11.4 µM, more than 46 µM and more than 9.22 µM, respectively. Besides, the activity change, negative = inhibition in assay [2] is 5.08%; in [4] it was 15.8%. Also, the Potency result in [3], in [8], in assay [9], in [10] and in assay [11] was “inactive” throughout. Also, in [5], the activity, negative = inhibition is 17.7%.
For `CC(C)CNC(=O)O`, the Potency is more than 11.4 µM in assay [1], more than 46 µM in assay [6] and more than 9.22 µM in assay [7]. Moreover, the results for the activity change, negative = inhibition in assay [2] and in [4] were 8.49% and 0.858%, respectively. Also, the Potency result in assay [3], in assay [8], in assay [9], in assay [10] and in [11] was “inactive” throughout. Moreover, the activity, negative = inhibition in assay [5] was 3.89%.
As to `COc1ccc(-c2cc([C@H](O)[C@@H]3CCCCN3)c3ccccc3n2)cc1`, the Potency in assay [1] is more than 11.4 µM; in [6] it was more than 46 µM; in assay [7], more than 9.22 µM; in [10], 3.16 µM (active); in assay [11], 3.98 µM (active). Also, the activity change, negative = inhibition in [2] was 27.7%; in [3], -11% [at 2.29 µM]; in assay [4] it was 23.2%. In assay [5], the activity, negative = inhibition is 2.85%. Further, the Potency entry in assay [8] and in assay [9] was “inactive” each time.
On to `Cc1cc(C(C)(C)C)cc(CNC2CCCCC2)c1O`, for which the Potency in assay [1] was more than 11.4 µM; in [3], 3.16 µM (active); in [6] it was more than 46 µM; in assay [7] it was more than 9.22 µM; in assay [10] it was 0.501 µM (active); in assay [11], 0.02 µM (active). For the same compound, the results for the activity change, negative = inhibition in assay [2] and in assay [4] were 8.19% and 22.7%, respectively. In addition, the activity, negative = inhibition in [5] was 10.5%. Also, the Potency entry in assay [8] and in assay [9] was “inactive” in each case.
For the compound `Clc1ccc(-c2noc(CN3CCCCC3)n2)cc1`, the Potency is more than 11.4 µM in assay [1]; 0.631 µM (active) in assay [3]; more than 46 µM in assay [6]; more than 9.22 µM in assay [7]; 1.58 µM (active) in [11]. Further, the activity change, negative = inhibition in assay [2] is 1.13%; in [4] it was 2.07%. For the same compound, the activity, negative = inhibition in assay [5] is -0.202%. The Potency result in assay [8] and in assay [9] was “inactive” in each case.
